The values that follow come from PubChem BioAssay.

A number with no mark means an inactive call. Active and inactive are the calls of the source.

A short description of the assay: fission yeast growth modulation, primary screen, strain 972, OD600, 24 h, no modulator (AID 1090).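 Also: basal condition with compound alone and no growth modifier present; test concentration not given here.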 To be noted: S. pombe 972 growth, higher = more signal, called active from +8 up or from −8 down.
In the case of `CO[C@H]1COC(=O)CC=C[C@H](C)[C@@H](OC)COC(=O)[C@@H](C)NC(=O)CC=C[C@@H]1C`, the z-score is 0.0386.

With `CCOC(=O)[C@H](Cc1ccccc1)NC(=O)OC1CC(CCC2CC(CC)=NO2)OC2(CCCC(COC(=O)NCCC(C)C)O2)C1` (stereo partly specified), the z-score was 0.595.

Regarding `CC(C)CON=C1C[C@@H](O)[C@@H](O)[C@@H]2[C@@H]3C(=O)N(c4ccc(F)cc4F)C(=O)[C@@H]3CC[C@H]12`, the z-score was -0.59.

For `CC(C)(C)N1C(=O)[C@H]2[C@H]3[C@H](O)[C@H](O)CC(=NO[C@@H]4O[C@H](CO)[C@@H](O)[C@H](O)[C@H]4O)[C@H]3CC[C@H]2C1=O`, the z-score is -1.05.

`COC(=O)C=CCCc1coc(C=CCNC(=O)OC)n1`: the z-score is 0.255.

Regarding `Cc1ccc(S(=O)(=O)OC[C@H]2CN3[C@H](c4ccc(Br)cc4)[C@@H](C)CC[C@H]3C(=O)O2)cc1`, the z-score was -17.8 (active).

For `CO[C@@H]1COC(=O)[C@@H](C)NC(=O)CC=C[C@@H](C)[C@H](NS(=O)(=O)c2ccc(C)cc2)COC(=O)[C@H](C)NC(=O)CC=C[C@H]1C`, the z-score is -0.988.

Take `COC(=O)[C@H](C)NC(=O)CCC1CC(OC(=O)NCc2ccc3c(c2)OCO3)CC2(CCCC(COC(=O)NCC3CCCCC3)O2)O1` (stereo partly specified): the z-score was 0.803.

Consider `C#CCCCON=C1C[C@@H](O)[C@@H](O)[C@@H]2[C@@H]3C(=O)N(C(C)(C)C)C(=O)[C@@H]3CC[C@H]12`, for which the z-score is -0.401.

Turning to `CCOC(=O)NN=C1C[C@@H](O)[C@@H](O)[C@@H]2[C@@H]3C(=O)N(C(C)(C)C)C(=O)[C@@H]3CC[C@H]12`, the z-score is 0.277.

For the molecule `C[C@H]1COC(=O)[C@@H]2CCCN2C(=O)[C@@H](C)COC(=O)[C@H](Cc2ccccc2)NC1=O`, the z-score was 0.103.

Turning to `CCOC(=O)NN=C1C[C@@H](O)[C@@H](O)[C@@H]2[C@@H]3C(=O)N(c4cccc(Oc5ccccc5)c4)C(=O)[C@@H]3CC[C@H]12`, the z-score was -0.216.

As for `CCOC(=O)C1=NO[C@@]2(C=C(Br)C3(OCCCO3)[C@H]3O[C@H]32)C1`, the z-score was 0.664.

On to `CO[C@@H]1COC(=O)[C@H](CCSC)NC(=O)CC=C[C@@H](C)COC(=O)CCC[C@H]1C`, for which the z-score was 0.583.

With `CCOC(=O)[C@H](Cc1ccccc1)NC(=O)CCC1CC(OC(=O)NCc2cccc3ccccc23)CC2(CCCC(COC(=O)NCCC(C)C)O2)O1` (stereo partly specified), the z-score is -0.0031.

For the molecule `CC[C@@H](c1ccccc1)n1c(=O)n2n(c1=O)[C@H]1[C@H](O)[C@@H]3O[C@@H]3C(=O)[C@H]1CC2`, the z-score is -2.45.

For the molecule `CCc1cc2c(nc1CC)CCN(CCC(C)=NO[C@H](C)c1cn([C@H](CO)Cc3ccccc3)nn1)C2`, the z-score is -0.484.

`CCOC(=O)[C@H](CC(C)C)NC(=O)CCC1CC(OC(=O)NCc2ccc3c(c2)OCO3)CC2(CCCC(COC(=O)NCC(c3ccccc3)c3ccccc3)O2)O1` (stereo partly specified): the z-score is 0.707.

Turning to `CCOC(=O)CCN1C(=O)[C@H]2[C@H]3[C@H](O)[C@H](O)CC(=NOCC(C)C)[C@H]3CC[C@H]2C1=O`, the z-score is 0.307.

For `O=C1[C@H]2[C@H]3[C@H](O)[C@H](O)CC(=NOCc4ccccc4)[C@@H]3CC[C@H]2C(=O)N1C[C@@H]1CCCO1`, the z-score is 0.767.

On to `CCOC(=O)[C@H](CC(C)C)NC(=O)CCC1CC(OC(=O)NCc2cccc3ccccc23)CC2(CCCC(COC(=O)NCC3CCCCC3)O2)O1` (stereo partly specified), for which the z-score is -0.947.

Consider `CC(C)=CCCC(C)=CCON=C1C[C@@H](O)[C@@H](O)[C@@H]2[C@@H]3C(=O)N(c4cccc(Oc5ccccc5)c4)C(=O)[C@@H]3CC[C@@H]12`, for which the z-score is -0.153.

Regarding `O=C1[C@H]2[C@H]3[C@H](O)[C@H](O)CC(=NOC[C@@H](O)COCc4ccco4)[C@H]3CC[C@H]2C(=O)N1c1ccc(F)cc1F`, the z-score is -1.99.

Take `COc1ccc(O[C@@H]2[C@H](O)CO[C@H]2C=Cc2ccccc2)cc1`: the z-score was -3.17.

On to `COC(=O)[C@@H]1CC[C@H](C)[C@@H](c2ccc(C)cc2)N1C(=O)c1ccc(C=NO[C@@H]2O[C@H](COC(C)=O)[C@@H](OC(C)=O)[C@H](OC(C)=O)[C@H]2OC(C)=O)cc1`, for which the z-score was -0.631.

With `CO[C@H]1COC(=O)[C@H](C)NC(=O)[C@@H](C)COC(=O)[C@H]2CCCN2C(=O)CC=C[C@H]1C`, the z-score was -0.658.
